Experiments:
Test in all cases: PBM binding z-score (relative to random genomic background probes); higher = stronger binding; sequences stand for … in GC…GCGATTGACAGCGTAGAATGAAGG
[1] = tested on: FXR:RXRa (NR concentration 270 nM, RXRa partner concentration 90 nM)
In short: (§1)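 Ligand-free nuclear receptor dimers were applied to custom Agilent 4×180K protein-binding microarrays whose double-stranded probes carried direct-repeat seeds, single-nucleotide variants, half-site ablations and random human genomic background sequences in 34-nt variable regions. Incubation lasted 1 h. Binding z-scores were computed against the random background probes from regression-normalized fluorescence.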

[2] = tested on: LXRa:RXRa (NR concentration 270 nM, RXRa partner concentration 90 nM)
In short: as §1

[3] = tested on: LXRa homodimer (NR concentration 270 nM)
In short: as §1

[4] = tested on: LXRb:RXRa (NR concentration 270 nM, RXRa partner concentration 90 nM)
In short: as §1

[5] = tested on: LXRb homodimer (NR concentration 270 nM)
In short: as §1

[6] = tested on: PPARa:RXRa (NR concentration 270 nM, RXRa partner concentration 90 nM)
In short: as §1

[7] = tested on: PPARg:RXRa (NR concentration 180 nM, RXRa partner concentration 90 nM)
In short: as §1

[8] = tested on: PPARg:RXRa 270nM:90nM, anti-RXR (NR concentration 270 nM, RXRa partner concentration 90 nM)
In short: as §1

[9] = tested on: PPARg:RXRa 30nM:10nM, anti-RXR (NR concentration 30 nM, RXRa partner concentration 10 nM)
In short: as §1

[10] = tested on: PPARg:RXRa 90nM:30nM, anti-RXR (NR concentration 90 nM, RXRa partner concentration 30 nM)
In short: as §1

[11] = tested on: PPARg:RXRa DBDmut IVT, anti-RXR (DBD mutation: RXRa K156A/R161A, NR concentration 270 nM, RXRa partner concentration 90 nM)
In short: as §1

[12] = tested on: PPARg:RXRa IVT, anti-PPARg (NR concentration 270 nM, RXRa partner concentration 90 nM)
In short: as §1

[13] = tested on: PPARg DBDmut:RXRa IVT, anti-PPARg (DBD mutation: PPARg1 K132A/R137A, NR concentration 270 nM, RXRa partner concentration 90 nM)
In short: as §1

[14] = tested on: PPARg DBDmut IVT, anti-PPARg (DBD mutation: PPARg1 K132A/R137A, NR concentration 270 nM)
In short: as §1

[15] = tested on: PPARg homodimer (NR concentration 180 nM)
In short: as §1

[16] = tested on: PXR:RXRa (NR concentration 270 nM, RXRa partner concentration 90 nM)
In short: as §1

[17] = tested on: PXR homodimer (NR concentration 270 nM)
In short: as §1

[18] = tested on: RARa:RXR (NR concentration 270 nM, RXRa partner concentration 90 nM)
In short: as §1

[19] = tested on: RARa homodimer (NR concentration 270 nM)
In short: as §1

[20] = tested on: RARb:RXRa (NR concentration 270 nM, RXRa partner concentration 90 nM)
In short: as §1

Sequence | PBM binding z-score [1] | PBM binding z-score [2] | PBM binding z-score [3] | PBM binding z-score [4] | PBM binding z-score [5] | PBM binding z-score [6] | PBM binding z-score [7] | PBM binding z-score [8] | PBM binding z-score [9] | PBM binding z-score [10] | PBM binding z-score [11] | PBM binding z-score [12] | PBM binding z-score [13] | PBM binding z-score [14] | PBM binding z-score [15] | PBM binding z-score [16] | PBM binding z-score [17] | PBM binding z-score [18] | PBM binding z-score [19] | PBM binding z-score [20]
TAGCCTAGGTCATTGGGTCAGTATAGTACGCATC | 4.85 | 4.31 | 1.59 | 3.21 | 0.907 | 4.58 | 5.28 | 5.07 | 1.89 | 3.99 | 4.09 | 4.95 | 0.491 | 0.952 | 3.71 | 2.99 | 0.622 | 3.67 | 0.571 | 4.06
TAGCCTAGGTCATATCGGGCCAGTATACGCTATA | 4.12 | 3.82 | 0.583 | 2.59 | 0.744 | 3.14 | 1.53 | 1.61 | 0.227 | 0.981 | 1.18 | 2.19 | 0.112 | 0.0699 | 0.54 | 2.18 | 0.0831 | 1.92 | -0.618 | 3.37
CCTACTGGGCCATTCAGAGGTCCTTGATCATATG | -0.359 | -0.572 | -0.215 | -0.597 | -0.529 | 0.27 | 0.118 | 0.194 | -0.728 | -0.16 | 4.1 | 3.15 | -0.401 | 0.127 | -0.0171 | -0.621 | -0.408 | -0.409 | -0.479 | 0.0641
ATCTCTAGGTAAAATTCAGTGAAAGATCGATAGA | 0.583 | 0.493 | 0.422 | 0.121 | 0.916 | 0.171 | 0.606 | 0.699 | 0.552 | 0.917 | 1.48 | 1.53 | 0.966 | 1.25 | 1.04 | -0.0781 | 0.481 | -0.157 | 1.26 | 0.336
TGAATGAGGTTATAAGAACAGGGAACGTTGCAAA | 1.63 | 1.18 | -0.262 | 1.03 | 0.118 | 2.32 | 1.33 | 1.6 | 0.909 | 1.08 | 0.968 | 1.75 | 0.842 | 0.453 | 0.709 | 0.563 | -0.0582 | 1.32 | -0.0801 | 1.11
ATCTCTAGGTAATCAAGTTCAGTGAATGCCGAAC | 0.473 | 1.01 | 1.61 | 0.658 | 0.711 | 1.01 | 0.317 | 1.19 | 0.611 | 1.19 | 2.71 | 2.29 | 0.964 | 0.455 | 0.892 | 1.95 | 2 | 0.799 | 0.778 | 1
TCCTATAGGTAATACAGGTGAAAGTCGGCATCTA | 0.774 | 0.986 | -0.00145 | 0.839 | 0.103 | 1.84 | 0.918 | 1.91 | 3.2 | 2.41 | 2.84 | 2.12 | 0.665 | 0.687 | 0.164 | 0.43 | -0.159 | 0.537 | 0.724 | 0.581
CGTCCAATGTCAAAGGTCAGTGAAGAGATGACGG | 4.62 | 4.48 | 1.56 | 3.64 | 0.773 | 5.18 | 6.67 | 6.88 | 4.57 | 6.96 | 0.671 | 3.16 | 0.777 | 0.834 | 4.53 | 4.53 | 0.54 | 6.27 | 2 | 4.36
TGAATGAGCTTATAAGATCAGGGAACGTTGCAAA | -0.538 | -0.891 | -0.553 | -0.584 | -0.76 | -0.485 | -0.117 | -0.382 | 0.0852 | -0.46 | -1.43 | -0.528 | 0.471 | 0.179 | -0.626 | -0.456 | -0.325 | -0.125 | -0.206 | -1.12
